Sampled rows, rich in hits. Any-hit rate of the full collection: about 1.3%.
Gli-Sufu block – antagonists of Gli-Sufu signaling | AID 588413 | Sufu-KO-LIGHT fibroblasts, Gli luciferase reporter luminescence | inhibition, % at 5 µM | 340,000 tested, 0.74% active;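 active means inhibition above about 55%, limit read from the data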;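 further: 0% = DMSO-treated cells and 100% = wells with medium but no cells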
NR2F2 inh – blocks human COUP-TFII nuclear receptor; AID 686940; inhibition, % at 8.6 µM; P24468; HEK293T NGFI-A luciferase reporter, luminescence; 370,000 tested, 0.7% active;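 active means inhibition above a per-plate cutoff, mean inhibition of test wells between control levels plus 3 SD, cut at about 38% in these data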;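 further: cells cotransfected with COUP-TFII expression vector driving the NGFI-A reporter; 0% = median of COUP-TF2 test wells and 100% = reporter-only cells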
SRC2 inh – inhibits human steroid receptor coactivator 2. AID 651957. HEK293 GAL4-SRC2 luciferase reporter, luminescence. inhibition, % at 9 µM. 370,000 tested, 0.17% active;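 active means inhibition above the mean inhibition of all tested compounds plus 3 SD, set per campaign, cut at about 52% in these data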;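 further: 0% = DMSO treated cells and 100% = cells given Gossypol at 36 µM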
SRC1 inh – inhibits human SRC1 coactivator. Q15788. inhibition, % at 3.6 µM. HEK293 GAL4-SRC1 luciferase reporter, luminescence. AID 588354. 360,000 tested, 0.12% active;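 active means inhibition above the campaign mean plus 3 SD, with each screening campaign given its own cutoff, cut at about 60% in these data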;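 further: 0% = DMSO treated cells and 100% = gossypol at 36 µM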
NCOA3 inh – human NCOA3 inhibition; inhibition, % at 3.6 µM; HEK293 GAL4-SRC3 luciferase reporter, luminescence; 360,000 tested, 0.17% active; AID 588352; Q9Y6Q9;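 active means inhibition above a per-campaign cutoff, the mean of all compounds plus 3 SD, cut at about 60% in these data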;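 further: 0% = DMSO-treated cells and 100% = gossypol-treated cells at 36 µM; higher means less SRC3-driven luciferase light from the GAL4 reporter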
NR5A2 inv ag – suppresses constitutive activity of human LRH-1 | O00482 | HEK293T StAR-luciferase reporter, LRH-1 transfected, 24 h | inhibition, % at 3.6 µM | 360,000 tested, 0.13% active | AID 602396;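 active means inhibition above the mean inhibition of all tested compounds plus 3 SD, cut at about 73% in these data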;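 further: 0% = DMSO wells and 100% = reporter-only cells lacking LRH-1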
Gli antag conf – confirmation of Gli-SUFU pathway antagonists; shares compounds with Gli-Sufu block; Sufu-KO-LIGHT cells, Gli luciferase reporter, luminescence; inhibition, % at 5 µM; 2,500 tested, 40% active;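 active means mean inhibition at 5 µM reaching about 45%, limit read from the data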;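 further: plate controls were DMSO-treated cells for no effect and wells lacking cells for full effect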
Gli cytotox – cytotoxic in Gli-SUFU antagonist counter-screen; Sufu-KO-LIGHT cells cytotoxicity, ATP luminescence; 2,500 tested, 32% active; AID 651994; cytotoxicity, % at 5 µM; shares compounds with Gli-Sufu block;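 active means mean cytotoxicity at 5 µM above about 25%, limit read from the data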;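 further: cells exposed to compound overnight for roughly 16 to 18 hours; plate controls were DMSO wells with cells for no effect and medium without cells for full effect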
Wnt3a counter – counter-screen for Gli-SUFU antagonists: Wnt3a reporter inhibition; Wnt-LIGHT cells, Wnt3a-driven luciferase reporter, luminescence; inhibition, % at 6.25 µM; shares compounds with Gli-Sufu block; 2,500 tested, 20% active;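 active means mean inhibition above about 25%, limit read from the data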
The depositor's hits bear a star; · = no result given.

SMILES	Gli-Sufu block	NR2F2 inh	SRC2 inh	SRC1 inh	NCOA3 inh	NR5A2 inv ag	Gli antag conf	Gli cytotox	Wnt3a counter
Cc1ccc(C2CC(c3cccs3)=NN2C(=O)CSc2nc(=O)n3cc(C)ccc3n2)cc1 (stereo not drawn)	2	14	3	-3	10	8	·	·	·
Cc1ccccc1N=Nc1ccc(O)c2ncccc12	18	-13	-2	12	7	4	·	·	·
O=C(NCC1CC1)Nc1ccccc1F	-10	6	-22	-6	-3	0	·	·	·
NS(=O)(=O)c1ccc(NC(=O)CCC(=O)O)cc1	·	-35	-19	-11	4	-15	·	·	·
CC12CCC(=O)C=C1CCC1C2C(O)CC2(C)C(c3csc(N)n3)CCC12 (stereo not drawn)	59*	29	12	-4	-7	3	61*	18	32*
Cc1nn(C)cc1/C=C/C(=O)c1ccccc1	99*	-39	-43	-104	-75	-99	14	6	-5
CCC(=O)NC(c1ccc(C)cc1)c1cc([N+](=O)[O-])c2cccnc2c1O (stereo not drawn)	-4	-17	-7	-1	15	-6	·	·	·
CCC(=O)c1ccccc1OCCCN1CCC(Cc2ccccc2)CC1	52	21	22	11	8	13	21	33*	-37
CCC(C)(C)C(=O)N1CCc2cc(S(=O)(=O)N(C)Cc3ccco3)ccc21	·	-2	-40	·	·	·	·	·	·
Fc1ccc(Cn2nnnc2CN2CCN(C3CCCC3)CC2)cc1	93*	6	8	0	-37	11	18	-11	0
CCCn1cc(CCC(=O)Nc2ccc(Oc3cccnc3)cc2)c2ccccc21	·	-6	1	·	·	·	·	·	·
COc1ccc(NC(=O)c2cnc(SCC(=O)NCCc3ccccc3)n(C)c2=O)cc1	10	11	9	5	-1	-6	·	·	·
CCOC(=O)C1(Cc2ccccc2)CCN(Cc2cccc(C#N)c2)CC1	·	-9	12	·	·	·	·	·	·
CCCCOCCCNC(=O)C[C@H]1C[C@@]2(C(=O)OC)C(=C[C@H](C(C)C)O[C@@H]2C2CC2)N(Cc2ccc(Cl)cc2Cl)C1=O	·	-3	-8	·	·	·	·	·	·
O=S(=O)(NCc1ccncc1)c1ccc(S(=O)(=O)NCC2CCCO2)cc1 (stereo not drawn)	53	22	17	10	12	15	42	13	26*
C[C@@H]1CN(S(=O)(=O)C(C)(C)C)[C@@H](CCO)/C1=C\CCO	·	10	14	·	·	·	·	·	·
O=C(CSc1nnc(COc2ccccc2)n1-c1ccc(Cl)cc1)Nc1ccccc1-c1ccccc1	·	22	6	·	·	·	·	·	·
CN(C)S(=O)(=O)c1cccc(-c2nn(-c3ccccc3)cc2/C=C(/C#N)C(=O)NCc2ccco2)c1	83*	-5	0	-5	13	8	30	8	14
N#Cc1ccc(Sc2nc3ccccc3[nH]2)cc1C#N	92*	11	-33	-36	2	-1	24	-5	-1
CCCSc1nnc(NC(=O)c2nc(SC)ncc2Cl)s1	56*	-2	6	-5	-6	-11	20	19	-22
COc1cccc(-c2nnc(SCC(=O)Nc3ccc(Oc4ccccc4)cc3)n2Cc2ccco2)c1	·	1	-26	·	·	·	·	·	·
COc1cc(C(=O)N(C)CC2CCN(CCc3cccc(C(F)(F)F)c3)CC2)ccc1C	58*	17	16	-5	-2	-10	21	-7	-30
CN(C)CCN1C(=O)c2oc3ccccc3c(=O)c2C1c1ccc(F)cc1 (stereo not drawn)	1	7	-11	-12	3	-20	·	·	·
CCOC(=O)CNC(=O)N(C)[C@H]1C[C@H]2c3[nH]c4c(-c5ccccc5)cccc4c3CCN2C(=O)[C@H]1[C@H](C)O	·	-5	-6	·	·	·	·	·	·
COC(=O)c1cnc(Oc2ccc(NC(=O)NC(=O)c3c(OC)cccc3OC)cc2)cc1C(F)(F)F	52	18	11	2	-21	8	53*	58*	-31
SMILES	Gli-Sufu block	NR2F2 inh	SRC2 inh	SRC1 inh	NCOA3 inh	NR5A2 inv ag	Gli antag conf	Gli cytotox	Wnt3a counter
CCC(=O)NC1CCN(C(=S)NC)CC1	57*	4	-9	-18	10	-12	6	5	-22
Cc1ccc2sc(NC(=O)CN3C(=O)CCC3=O)nc2c1C	57*	2	2	-11	-9	9	17	19	-16
O=C(Oc1c(CN2CCOCC2)cc(Cl)c2cccnc12)c1ccccc1	75*	-7	14	10	23	-2	27	32*	-7
COc1ccc(C(=O)Nc2ccc3c(c2)C(=O)c2ccccc2C3=O)cc1OC	-32	-3	-34	-6	-4	-34	·	·	·
CCn1c(=NC(=O)c2ccc(S(=O)(=O)N3CCOCC3)cc2)sc2cccc(OC)c21	52	17	-10	-11	-15	-7	35	21	-2
CCOc1ccc2[nH]c3c(N4CCN(C(=O)c5ccco5)CC4)ncnc3c2c1	60*	20	-19	0	12	5	50*	19	-78
CCn1c(-c2ccsc2)nc2c1c(=O)[nH]c(=O)n2Cc1ccccc1	62*	-19	-19	14	-7	17	27	1	-8
O=C(N[C@H]1C/C=C\C[C@@H](CC(=O)N(CCO)Cc2ccccc2)C(=O)N[C@H](Cc2c[nH]c3ccccc23)COC1=O)OCC1c2ccccc2-c2ccccc21	53	1	-6	-7	8	5	52*	7	-46
CCOC(=O)c1ccc(NC(=O)CNC(=O)C2CCCCC2)cc1	-2	0	-15	7	18	19	·	·	·
CCC(=O)NC(c1ccc(C)cc1)c1ccc2cccnc2c1O (stereo not drawn)	89*	-19	34	41	64*	19	82*	42*	83*
c1ccc(Nc2nc(NCC3CCCO3)c3ccccc3n2)cc1 (stereo not drawn)	57*	36	6	-1	14	16	45*	36*	28*
CCOc1ccc2cc(C(=O)NCc3ccccc3)c(=N)oc2c1	54	3	-7	5	-9	-9	8	13	-39
CC(=O)N1CCN(C(=O)c2cc(S(=O)(=O)N3CCCCC3)ccc2Cl)CC1	-3	-7	-28	9	11	4	·	·	·
